# A number with no mark means an inactive call.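 Rule for the calls: active = MAPPIT score above the 99th percentile of random reference set scores in the same batch; inactive = at or below it.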
# Tests used:
# Experiment in all cases: MAPPIT interaction score (arbitrary units); higher = stronger binary interaction signal, active = hit call of the paper
# [1] = molecular target: Lmpt; conditions: MAPPIT configuration: N-N; pair source set: Curagen_low_conf
# [2] = molecular target: Pen; conditions: MAPPIT configuration: N-N; pair source set: Finley_Y2H
# [3] = molecular target: lwr; conditions: MAPPIT configuration: N-N; pair source set: screen_1
# [4] = molecular target: MAPk-Ak2; conditions: MAPPIT configuration: N-N; pair source set: Curagen_high_conf
# [5] = molecular target: MED15; conditions: MAPPIT configuration: N-N; pair source set: Finley_Y2H
# [6] = molecular target: MED8
# [7] = molecular target: MESK2; conditions: MAPPIT configuration: N-N; pair source set: DPIM
# [8] = molecular target: MYPT-75D; conditions: pair source set: Lit-BM-16
# [9] = molecular target: Mbs; conditions: MAPPIT configuration: N-N; pair source set: Lit-BM-16
# [10] = molecular target: Nop17l; conditions: MAPPIT configuration: N-N; pair source set: Lit-BM-16
# [11] = molecular target: Tm1; conditions: MAPPIT configuration: N-C; pair source set: Lit-BM-16
# [12] = molecular target: Zasp66; conditions: pair source set: Lit-BM-16
# [13] = molecular target: elm; conditions: MAPPIT configuration: N-N; pair source set: Lit-BS-16
# 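Note: HEK293T cells with Epo stimulation, STAT-responsive firefly luciferase reporter, fold induction versus unstimulated cells divided by the larger fold induction of two negative controls lacking either bait or prey.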
binder,measurement,setting,value
prod (protein) MEKVEAVTVSNVDPYRRILNKVVSQLLLDKGAGQASNHSLETLTQMLQALIWEIGNSAHNYCELSGRTMPTVGDVSLALINMGISISNLDPYMRKETHVPIPLPPQQTQQRPLSLLQAGIKAPHPHYVPSYFPPMPDPHAYIRTPTHKQPVTEYEAIREKAACQKRDIEKALTKFLCKTTETNNLFPTEDNMFPLIACKPAFPPYAAALNPTDQVFDFEELEYHYLVANRTEDEPSKDDGEEGDSENEEMDGDKSKEEKPELDIKPNSNTNKAILENPNIDNPYLRAATLPKRSKNCPTPGTMPSRSLATTAPTIRTPSTLEITKTNL,MAPPIT interaction score,[1],2.19
same,MAPPIT interaction score,[2],0.326
same,MAPPIT interaction score,[3],-0.147
p38b (protein) MSRKMAKFYKLDINRTEWEIPETYQNLQPVGQGAYGQVCKAVVRGTSTKVAIKKLARPFQSAVHAKRTYRELRLLKHMDHENVIGLLDVFHPGQPADSLDQFQQVYMVTHLMDADLNNIIRTQKLSDDHVQFLVYQILRGLKYIHSAGVIHRDLKPSNIAVNEDCELRILDFGLARPAESEMTGYVATRWYRAPEIMLNWMHYNQTADIWSVGCIMAELLTGRTLFPGTDHIHQLNLIMEVLGTPADEFMSRISSESARNYIRSLPVMPRRNFRDIFRGANPLAIDLLEKMLELDADKRITAEQALAHPYMEKYHDPTDEQTAALYDQSFEENELPVEKWREMVFSEVTAFKPTAAFAELLPKEQ,MAPPIT interaction score,[4],1.93
grp (protein) MAATLTEAGTGPAATREFVEGWTLAQTLGEGAYGEVKLLINRQTGEAVAMKMVDLKKHPDAANSVRKEVCIQKMLQDKHILRFFGKRSQGSVEYIFLEYAAGGELFDRIEPDVGMPQHEAQRYFTQLLSGLNYLHQRGIAHRDLKPENLLLDEHDNVKISDFGMATMFRCKGKERLLDKRCGTLPYVAPEVLQKAYHAQPADLWSCGVILVTMLAGELPWDQPSTNCTEFTNWRDNDHWQLQTPWSKLDTLAISLLRKLLATSPGTRLTLEKTLDHKWCNMQFADNERSYDLVDSAAALEICSPKAKRQRLQSSAHLSNGLDDSISRNYCSQPMPTMRSDDDFNVRLGSGRSKEDGGDRQTLAQEARLSYSFSQPALLDDLLLATQMNQTQNASQNYFQRLVRRMTRFFVTTRWDDTIKRLVGTIERLGGYTCKFGDDGVVTVSTVDRNKLRLVFKAHIIEMDGKILVDCRLSKGCGLEFKRRFIKIKNALEDIVLKGPTTWPIAIATNSVP,MAPPIT interaction score,[5],2.02
Trmt112 (protein) MKLSTYNFLTSVAIKGVKVGFPLKLTINKKEVVESEFNPTFVERILPKLDWSAVYGAAQVAELTEDIPAVQPENIVENELLLQKLHHLLFEIDVLEGQLECPETGRVFPISDGIPNMLLNEDEV,MAPPIT interaction score,"[6]; MAPPIT configuration: N-C, pair source set: screen_4",0.923
same,MAPPIT interaction score,"[6]; MAPPIT configuration: N-N, pair source set: Finley_Y2H",1.99
SdhB (protein) MLATEARQILSRVGSLVARNQMRAISNGTAQLEQQAQPKEAQEPQIKKFEIYRWNPDNAGEKPYMQTYEVDLRECGPMVLDALIKIKNEMDPTLTFRRSCREGICGSCAMNIGGTNTLACISKIDINTSKSLKVYPLPHMYVVRDLVPDMNNFYEQYRNIQPWLQRKNEAGEKKGKAQYLQSVEDRSKLDGLYECILCACCSTSCPSYWWNAEKYLGPAVLMQAYRWIIDSRDENSAERLNKLKDPFSVYRCHTIMNCTRTCPKGLNPGRAIAEIKKLLSGLASKPAPKLETAALHK,MAPPIT interaction score,[7],0.135
flw (protein) MGDFDLNVDSLIQRLLEMRSCRTGKQVQMTEAEVRGLCLKSREIFLQQPILLELEAPLIICGDIHGQYTDLLRLFEYGGFPPAANYLFLGDYVDRGKQSLETICLLLAYKIKYPENFFLLRGNHECASINRIYGFYDECKRRYNVKLWKTFTDCFNCLPVAAIIDEKIFCCHGGLSPDLQGMEQIRRLMRPTDVPDTGLLCDLLWSDPDKDVQGWGENDRGVSFTFGVDVVSKFLNRHELDLICRAHQVVEDGYEFFARRQLVTLFSAPNYCGEFDNAGGMMTVDDTLMCSFQILKPSEKKAKYLYSGMNSSRPTTPQRSAPMLATNKKK,MAPPIT interaction score,[8]; MAPPIT configuration: N-C,0.517
same,MAPPIT interaction score,[8]; MAPPIT configuration: N-N,-0.255
same,MAPPIT interaction score,[9],-0.0767
same,MAPPIT interaction score,[10],-0.464
same,MAPPIT interaction score,[11],1.19
same,MAPPIT interaction score,[12]; MAPPIT configuration: N-C,0.478
same,MAPPIT interaction score,[12]; MAPPIT configuration: N-N,0.558
same,MAPPIT interaction score,[13],-0.48

# From the supplement of paper PMC10105736
